Hits are enriched below; roughly 12% of the tested compounds scored in any of these assays.
JMJD2A Tudor – inhibitors of human JMJD2A Tudor domain | O75164 | AlphaScreen JMJD2A-Tudor / H3K4me3 peptide binding | Potency, µM (highest dose often 114 µM), without a hit: top-dose activity change, negative = inhibition, actives largely listed as inhibitors | hit rate 4.4% among 390,000 | AID 504339; further: on the % scale 0 is the no-effect control and ±100 the full control effect; nearly all actives have a fitted effect of over 50% in size
Sfp PPTase inh – blocks B. subtilis Sfp PPTase activity. Q9F4F7. Biochemical Sfp PPTase activity, qHTS. Potency, µM, inactives show largest response in the series, negative = inhibition, actives largely listed as inhibitors. hit rate 3.5% among 310,000. AID 1490;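 further: the enzyme is Sfp with the accession as filed and its product quenches rhodamine fluorescence; 0% = enzyme reaction without inhibitor and -100% = no enzyme wells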
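Fluorescence-quenching assay with 15 nM Sfp, 5 uM rhodamine-CoA and 12.5 uM BHQ-2-labelled ybbR peptide in pH 7.6 Hepes/MgCl2 buffer. Enzyme was pre-incubated with compound for 15 min at room temperature. Rate was taken from the 30-min fluorescence change (525/598 nm).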
L3MBTL1 block – L3MBTL1 (human) inhibition. AlphaScreen L3MBTL1–H3K9me1 peptide binding. hit rate 0.66% among 230,000. Q9Y468. Potency, µM (titrated, usually from 57.1 µM), for the others: top-dose activity, negative = inhibition, hits mostly inhibitors; further: on the % scale 0 is the no-effect control and ±100 the full control effect; nearly all actives have a fitted effect of over 60% in size
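Read-out is AlphaScreen signal from streptavidin donor and nickel chelate acceptor beads (10 ug/mL final each) bridging L3MBTL1 (50 nM) and biotinylated K9-monomethylated H3(1-15) peptide (75 nM), after 30 min compound exposure at room temperature.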
G9a inh – blocks human histone lysine methyltransferase G9a | G9a H3K9 monomethylation, AlphaScreen, 2 h | Potency, µM (top dose mostly 102 µM), inactives show at the top dose activity, negative = inhibition, actives largely listed as inhibitors | hit rate 8.8% among 350,000; further: on the % scale 0 is the no-effect control and ±100 the full control effect; nearly all actives have a fitted effect of over 75% in size
Target sequence (Q96KQ7 913-1193 limits assumed): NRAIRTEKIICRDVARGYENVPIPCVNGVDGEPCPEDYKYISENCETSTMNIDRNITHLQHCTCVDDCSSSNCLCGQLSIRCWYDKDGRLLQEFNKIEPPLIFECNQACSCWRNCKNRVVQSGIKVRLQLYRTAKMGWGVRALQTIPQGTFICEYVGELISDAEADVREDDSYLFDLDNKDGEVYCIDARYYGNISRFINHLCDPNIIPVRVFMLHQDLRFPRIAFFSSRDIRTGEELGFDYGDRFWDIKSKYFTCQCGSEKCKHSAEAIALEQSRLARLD
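AlphaScreen detection with an anti-monomethyl H3K9 antibody quantified product after a 2 h room-temperature reaction containing 500 nM biotinylated H3K9 peptide, 20 µM SAM and 20 nM enzyme, which had been preincubated 15 min with compound.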
HP1b chromo inh – blocks HP1-beta chromodomain binding to methylated histone tails. P83916. AlphaScreen HP1-beta / biotin-H3K9me3 peptide binding. Potency, µM (titrated, usually from 114 µM), for the others: at the highest dose activity change, negative = inhibition, hits mostly inhibitors. hit rate 0.56% among 390,000. AID 540317; further: nearly all actives have a fitted effect of over 70% in size
Target sequence (P83916 whole entry, looked up): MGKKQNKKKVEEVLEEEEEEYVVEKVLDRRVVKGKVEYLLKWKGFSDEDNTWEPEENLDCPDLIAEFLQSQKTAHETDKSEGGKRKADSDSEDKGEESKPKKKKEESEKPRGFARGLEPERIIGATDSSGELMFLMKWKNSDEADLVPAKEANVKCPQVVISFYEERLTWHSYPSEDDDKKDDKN
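HP1-beta protein (50 nM final) preincubated 30 min at room temperature with biotinylated H3(1-18)K9me3 peptide (50 nM) in PBS pH 7.4, 0.01% Tween-20, then compound added for 30 min. AlphaScreen streptavidin donor/nickel chelate acceptor beads (10 ug/mL final), 30 min dark, luminescence read.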
BAZ2B inh – BAZ2B (human) inhibition | Q9UIF8 | AlphaScreen BAZ2B-H3K14Ac peptide displacement | Potency, µM (titrated, usually from 114 µM), for inactives: at the highest dose activity change, negative = inhibition, most hits filed as inhibitors | hit rate 4.4% among 360,000 | AID 504333; further: on the % scale 0 is the no-effect control and ±100 the full control effect; nearly all actives have a fitted effect of over 60% in size
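Complex of BAZ2B and biotin-H3K14Ac (50 nM apiece) forms over 30 min at RT, then faces library compounds up to 110 uM for another 30 min; AlphaScreen beads added, 20 min dark incubation, luminescence read.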
Starred values were filed as active, the others as inactive; ? = inconclusive; / = no result given; [ ] = another dose, or the depositor's remark. The call rests on the fitted dose curve; in most records, active means well fitted curve in the direction sought with a large enough effect; inconclusive means small, poorly fitted or top-dose-only effect, or another doubt; inactive means no such curve, though single readings can be large; an effect the other way counts as inactive or inconclusive. Potency means the concentration at half of the fitted maximal effect.

SMILES	JMJD2A Tudor	Sfp PPTase inh	L3MBTL1 block	G9a inh	HP1b chromo inh	BAZ2B inh
COC(=O)c1c(NC(=S)NN2CCN(C)CC2)sc2c1CCC(C)C2 (stereo not given)	?	?	-28%	45µM*	?	?
NC(=O)[C@@H]1CCCCNc2c(F)cc([N+](=O)[O-])cc2C(=O)N[C@@H](CC(=O)O)C(=O)NCC(=O)N1	-6%	17%	8%	?	53%	-4%
CCC(C)(C)NC(=O)C(c1ccccc1Cl)N(C(=O)CCC(=O)Nc1cc(C)on1)C1CC1 (stereo not given)	-31%	-1%	/	15%[59 µM]	6%	4%
N#Cc1c(NC(NC(=O)c2ccco2)C(=O)c2ccccc2)sc2c1CCCC2 (stereo not given)	50µM*	20µM*	-11%	5µM*	-26%	-37%
O=C(O)c1ccccc1NC(=O)C1CCCO1 (stereo not given)	-8%	9%	/	-26%[59 µM]	13%	-20%
COc1ccc(/C=C2\SC(=S)N(C(Cc3ccccc3)C(=O)O)C2=O)cc1 (stereo not given)	?	-42%	?	25µM*	?	40µM*
Cc1cccc(N=Nc2c(C)c(C#N)c(O)[nH]c2=O)c1	-34%	3%	-5%	50µM*	3%	-33%
Cc1cc(C)n(-c2nnc(C)n2/N=C/c2ccccc2OCc2ccccc2Cl)n1	-21%	-11%	-5%	38%[12.7 µM]	35%	-5%
O=C(N/N=C\c1cccc(Cl)c1)c1ccc(Cn2cccn2)o1	-3%	16%	4%	4%[59 µM]	23%	-6%
O=C(NCC1CCCCC1)C1CCN(C(=O)NC2CCCCC2)CC1	2%	15%	7%	-9%	29%	-32%
C=C1C(C2(C)C=CC(=O)C(C)(C)C2CC(=O)OC)CC[C@@]2(C)C(c3ccoc3)OC(=O)C3OC132 (stereo not given in full)	/	6%	/	/	/	/
COc1cccc(NC(=O)Cn2nc3c4ccccc4n(Cc4cccc(F)c4)cc-3c2=O)c1	-20%	/	/	15%[59 µM]	20%	2%
Nc1ncnc2c1ncn2[C@@H]1O[C@H](CNS(=O)(=O)c2cc(S(=O)(=O)c3ccccc3)cs2)[C@@H](O)[C@H]1O	-6%	/	5%	/	58%	/
C=CCOc1ccc(C2NC(=O)c3ccccc3O2)cc1 (stereo not given)	-14%	31%	7%	-3%	50%	8%
Cc1cc(C(=O)Nc2sc3c(c2C#N)CCCC3)no1	-19%	20µM*	14%	7.1µM*	-18%	10%
Cc1cccc(Cn2c(CN3CCC(C(=O)NCCc4ccccc4)CC3)cc3ccccc32)c1	-20%	/	/	-8%[59 µM]	37%	-13%
Cc1ccnc(NS(=O)(=O)c2ccc(NC(=O)C3COc4ccccc4O3)cc2)n1 (stereo not given)	18µM*	16%	/	2%	?	-22%
Cc1ccc(-n2nnnc2-c2cnoc2-c2cccc(F)c2)cc1	16µM*	12%	14%	-1%[59 µM]	22%	28%
O=C1OC(c2ccc(Cl)cc2)=N/C1=C\C=C\c1ccco1	?	45µM*	?	14µM*	-10%	/
Cc1cc(O)c(NC(=O)c2ccco2)cc1C	3%	-10%	-21%[11.4 µM]	8.9µM*	34%	40%
CC#CCN1c2ccccc2[C@]23C[C@@H](C(=O)OC)N(S(=O)(=O)c4ccc(Br)cc4)C2=NC(C(=O)OC)=C(C(=O)OC)[C@H]13	/	9%	/	/	/	/
CC(=O)C1=C(O)C(=O)N(CCCCCC(=O)O)C1c1ccc(N(C)C)cc1 (stereo not given)	32µM*	-16%	/	?	12%	79µM*
O=C(CCC(=O)N1CCN(c2ccccc2F)CC1)c1ccc(F)cc1	-13%	3%	13%	/	12%	-2%
Cc1ccc(-c2nc3s/c(=C\c4ccco4)c(=O)n3n2)cc1	50µM*	2%	?	50µM*	-14%	50µM*
CC(=O)c1sc(NC(=O)c2ccc(Cn3cc(Br)cn3)o2)nc1C	-14%	12%	-10%	45µM*	16%	-8%
SMILES	JMJD2A Tudor	Sfp PPTase inh	L3MBTL1 block	G9a inh	HP1b chromo inh	BAZ2B inh
O=C(COc1ccccc1)Nc1sc2c(c1C(=O)Nc1ccccc1Cl)CCCCC2	-14%	/	/	?	11%	-14%
CC(=O)Nc1ccccc1O	-16%	13%	0%	6%[59 µM]	35%	?
Cc1cccc2sc(NNC(=O)c3ccc4c(c3)OCCO4)nc12	?	40µM*	-26%	10µM*	6%	?
CC(CNC(=O)C1CCCCC1)NC(=O)C1CCCCC1 (stereo not given)	-4%	-5%	17%	-35%[59 µM]	25%	16%
CCc1ccc(/C=C2\CN(CC)Cc3c2nc2ccccc2c3C(=O)O)cc1	-21%	2.5µM*	27%	?	27%	25%
CCCOc1ccccc1C(=O)N(Cc1cccc(Br)c1)C1CCS(=O)(=O)C1 (stereo not given)	-9%	3%	/	31%	22%	-3%
COc1cccc(N=Nc2c(=O)[nH]n3c(C)cc(C)nc23)c1	?	-25%	-3%	-12%[59 µM]	-10%	-31%
COc1ccc(CN2CCCCCC2)cc1OC	?	/	/	/	-23%	/
CCOC(=O)c1c(NC(C)=O)sc2c1CCC(C=O)=C2Sc1ccccc1	?	50µM*	/	?	-8%	?
CC(=O)c1ccc2c(c1)C1C=CCC1C(c1ccncc1)N2 (stereo not given)	?	-28%	-22%	?	-9%	50µM*
CCOc1cc(/C=C2/SC(=S)N(CC(=O)O)C2=O)ccc1OC(=O)c1cccs1	?	4.5µM*	-25%	?	-1%	?
CCOC(=O)C1CCN(C(=O)CSc2n[nH]c(-c3ccccc3Cl)n2)CC1	-31%	/	/	?	34%[57 µM]	1%
CC1CCN(S(=O)(=O)c2ccc(N3CCCCS3(=O)=O)cc2)CC1	-13%	/	/	?	6%	-3%
O=C(O)Cc1ccc(C(=O)c2ccccc2F)s1	-5%	10%	/	45µM*	29%	-22%
CCC(CC)C(=O)Nc1cccc(-c2nc3ncccn3c2C)c1	-21%	/	/	-3%[59 µM]	29%[57 µM]	6%
Cc1ccc(-n2c(-c3cc(C)n(C)n3)n[nH]c2=S)cc1	7.1µM*	?	10%	7.9µM*	14%	-26%
Nc1nc(N2CCN(C(=O)c3ccco3)CC2)nc2ccc(Br)cc12	-15%	?	-2%	50µM*	49%	-36%
Nc1ccc(OCc2ccccc2)cc1[N+](=O)[O-]	40µM*	/	/	/	?	/
COc1ccc(Br)cc1/C=c1\sc2nc(-c3ccco3)nn2c1=O	45µM*	?	7.9µM*	?	-25%	16µM*
O=C(COc1ccc(C(=O)NCCN2CCOCC2)cc1)Nc1cccc(C(F)(F)F)c1	-13%	/	-2%	-41%	23%	13%

High-throughput results from PubChem BioAssay.
